# Screening data (PubChem BioAssay)
# LDHA inh: qHTS assay for inhibitors of human lactate dehydrogenase; L-lactate dehydrogenase A chain (Homo sapiens), P00338; activity change, % (values are at about 110 or 230 µM); actives 0.15% (n = 480,000); purified LDHA, NADH/diaphorase-resazurin fluorescence; stronger effect = lower value; in the data active = activity change below about -30%; inconclusive = mostly about -25% to -30%;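 note: plate controls were DMSO wells for no effect and wells without enzyme for full effect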
#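 Enzyme activity of human lactate dehydrogenase 5 (2 nM; 0.06 mM NADH, 0.2 mM pyruvate, 5 min, RT) is measured via a resazurin/diaphorase fluorescence readout of residual NADH.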
# IL1B secr inh: qHTS for Inhibitors of Inflammasome Signaling: IL-1-beta AlphaLISA Primary Screen; activity change, % at 57.5 µM; AID 743279, 2014; THP-1 LPS/ATP IL-1B secretion, AlphaLISA, 16 h; stronger effect = lower value; actives 4.7% (n = 360,000); in the data active = activity change below about -50%; inconclusive = mostly about -30% to -49%
#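 THP-1 cells pretreated 1 hr with compounds (up to 57.5 uM final), then stimulated with LPS (250 ng/mL final) plus ATP (1.25 mM final); secreted IL-1B measured by AlphaLISA after 16 hr, decreased signal indicating inhibition.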
# DT40 TDP1 CPT: qHTS for Inhibitors of human tyrosyl-DNA phosphodiesterase 1 (TDP1): qHTS in cells in presence of CPT; chicken DT40 Tdp1-/-;hTDP1 cells + 20 nM CPT, ATP luminescence, 48 h; Potency, µM (series often up to 46.2 µM), inactives show at the highest dose activity change, negative = growth inhibition, usual class: inhibitors; actives 12% (n = 420,000); note: potency is the fitted concentration of half-maximal effect; nearly all actives have a fitted effect of over 55% in size
#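 Cell growth measured by CellTiter-Glo luminescence after a minimum 48 h, 37 C compound exposure with 20 nM CPT in Tdp1-knockout DT40 cells stably expressing hTDP1, seeded 400/well; qHTS titration format.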
# TDP1 cell noCPT: qHTS for Inhibitors of human tyrosyl-DNA phosphodiesterase 1 (TDP1): qHTS in cells in absence of CPT | DT40 Tdp1-/- hTDP1 cells, no CPT, ATP luminescence, 48 h | Potency, µM (titrated, usually from 46.2 µM), inactives show at the highest dose activity change, negative = growth inhibition, most hits filed as inhibitors | actives 15% (n = 420,000) | AID 686978, 2013; note: potency is the fitted concentration of half-maximal effect; nearly all actives have a fitted effect of over 55% in size
#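 Cells were dispensed at 400 per well, compounds added by pin tool, plates incubated ≥48 hr at 37 °C, then CellTiter-Glo added for 30 min at room temperature before luminescence reading. Line: DT40 Tdp1-/- complemented with hTDP1; camptothecin omitted.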
# Gal4-VP16 FLuc: VP16 counterscreen qHTS for inhibitors of ROR gamma transcriptional activity | Potency, µM (doses to about 53.6 µM), for the others: at the highest dose activity, negative = inhibition, most hits filed as inhibitors | Drosophila S2 Gal4-VP16 UAS-luciferase, luminescence, 20 h | actives 3.5% (n = 310,000);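 note: Gal4-VP16 expression switched on by copper sulfate through the metallothionein promoter; potency is the fitted concentration of half-maximal effect; nearly all actives have a fitted effect of over 50% in size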
# RORg inh: qHTS for inhibitors of ROR gamma transcriptional activity; Nuclear receptor ROR-gamma (Mus musculus), P51450; actives 5.4% (n = 310,000); Drosophila S2 Gal4-RORgamma UAS-luciferase reporter, 20 h; Potency, µM (titrated, usually from 53.6 µM), inactives show top-dose activity change, negative = inhibition, hits mostly inhibitors; note: potency is the fitted concentration of half-maximal effect; nearly all actives have a fitted effect of over 60% in size
# Target sequence (P51450 whole entry, looked up, the tested form may be a part): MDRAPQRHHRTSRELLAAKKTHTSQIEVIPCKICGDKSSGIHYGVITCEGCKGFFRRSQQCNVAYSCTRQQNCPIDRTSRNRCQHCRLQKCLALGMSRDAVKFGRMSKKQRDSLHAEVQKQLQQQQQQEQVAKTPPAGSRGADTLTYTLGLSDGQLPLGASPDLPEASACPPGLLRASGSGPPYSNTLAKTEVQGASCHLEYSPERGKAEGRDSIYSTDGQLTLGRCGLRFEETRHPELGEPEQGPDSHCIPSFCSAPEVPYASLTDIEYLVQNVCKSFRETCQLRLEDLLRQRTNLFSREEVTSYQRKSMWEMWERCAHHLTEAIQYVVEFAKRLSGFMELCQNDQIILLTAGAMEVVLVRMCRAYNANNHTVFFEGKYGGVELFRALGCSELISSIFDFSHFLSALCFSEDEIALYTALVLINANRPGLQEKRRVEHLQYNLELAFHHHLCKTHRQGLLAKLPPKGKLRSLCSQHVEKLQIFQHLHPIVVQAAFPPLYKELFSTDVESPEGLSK
#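 Luminescence from a UAS-regulated Photinus luciferase reporter in stably transfected Drosophila Schneider cells is measured; decreased signal marks ROR gamma inhibition. Fusion expression is induced by 700 uM copper sulfate for 20 hr.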
# The depositor's hits bear a star; ? = inconclusive; nt = no result shown; [ ] = remark or other dose. A selection: hits, their analogues and other compounds. The true share with any hit is near 18%. Unless noted, calls come from the whole dose curve; as a rule, active = well fitted curve in the direction sought with a large enough effect; inconclusive = small, poorly fitted or top-dose-only effect, or another doubt; inactive = no such curve, though single readings can be large; an effect the other way counts as inactive or inconclusive. Unless noted, % is set by controls: 0 for no effect and ±100 for the full control effect.
SMILES,LDHA inh,IL1B secr inh,DT40 TDP1 CPT,TDP1 cell noCPT,Gal4-VP16 FLuc,RORg inh
CCOc1cccc2sc(N(CCCN(C)C)C(=O)c3ccc(S(=O)(=O)N(CC)Cc4ccccc4)cc3)nc12,-0.3,-90.4*,?,?,22.4µM*,?
O=C(CSc1nnc(-c2ccccc2O)o1)N1CCCCC1,12.3,9.8,1.5%,-17.8%,-20.6%,-43.3%
Cc1cn(C2CC(O)C(CO)O2)c(=O)[nH]c1=O (stereo unspecified),nt,nt,nt,nt,5.0%,45.2%
CC(C)(C)OC(=O)N1CCCC1C(=O)NCc1ccc(Cl)cc1Cl (stereo unspecified),1.3,nt,nt,nt,nt,nt
N=c1ccn(Cc2cccc(F)c2)cc1,-6.7,14.9,?,18.4µM*,10µM*,?
CC(C)NC(=O)C(C#N)(Cc1ccc(C#N)cc1)Cc1ccc(C#N)cc1,1.7,nt,nt,nt,nt,nt
COC(=O)c1c(COc2ccc(C)nc2[N+](=O)[O-])nc2ccccc2c1C,0.5,nt,nt,nt,nt,nt
CC(=O)Nc1ccc(NC(=O)CSCc2ccccc2Cl)cc1,-0.9,-2.4,2.5%,-24.7%,nt,nt
CCN1C(=S)N[C@@H](c2ccccc2)C(C(=O)OC)=C1C,0.3,25.2,?,-26.0%,?,3.16µM*
O=C(CSc1cccc2cccc(Cl)c12)NCc1cccs1,21.6,-4.6,?,25.9µM*,-7.9%,18.7%
CCOC(=O)c1c(-c2ccccc2)oc2ccc(NS(=O)(=O)c3cc(C)c(C)cc3C)cc12,-3.6,nt,18.4µM*,10.3µM*,nt,nt
COc1ccc(N(Cc2cccs2)C(=O)c2ccc(OCC(C)C)cc2)cc1,1.2,nt,?,20.6µM*,nt,nt
O=C(Nc1sc2c(c1CN1CCOCC1)CCC2)c1ccc(F)cc1,-1.3,-0.3,?,?,4.2%,19.2%
COc1ccc(/C=C/C(=O)Nc2ccncc2)cc1OC,-5.3,-21.8,-19.5%,-23.5%,2.8%,31.6%
Cc1cccc(-c2nc3scc(CCNS(=O)(=O)c4ccc(F)c(C(F)(F)F)c4)n3n2)c1,-1.5,nt,?,?,nt,nt
CC(C)CNC(=O)c1ccc(C2Nc3cc(C(F)(F)F)ccc3S(=O)(=O)N2)cc1 (stereo unspecified),-1.3,nt,nt,nt,nt,nt
CCN(c1ccccc1)S(=O)(=O)c1ccc(NC(=O)c2cc(=O)c3ccc(C)c(C)c3o2)cc1,-1.0,nt,10.3µM*,11.6µM*,nt,nt
COc1ccc(CN2CCN(C(=O)c3ccco3)CC2)cc1OCc1ccccc1,-18.9,-19.2,?,14.6µM*,-13.8%,?
CCOC(=O)c1[nH]c2ccccc2c1N=CN(C)C,-2.0,0.0,1.4%,2.2%,nt,nt
CCSC1=C(C#N)C(c2ccc(Cl)cc2)C2=C(CCCC2=O)N1 (stereo unspecified),-2.9,-9.6,1.46µM*,1.46µM*,0.2%,20.8%
CN(Cc1cccc(Cl)c1Cl)C(=O)c1ccccc1NS(C)(=O)=O,1.6,nt,nt,nt,nt,nt
COc1cc2ccccc2cc1C(=O)Nc1cccc2ncccc12,1.3,nt,nt,nt,nt,nt
O=C(NCc1ccccc1)C1=C[C@@H](c2csc3ccccc23)C[C@@H](OCCCCO)O1,2.2,-12.4,1.64µM*,1.64µM*,15.3%,?
CC(Sc1nc(C(F)(F)F)nc2ccccc12)C(=O)NC(C)(C)C (stereo unspecified),-1.2,nt,nt,nt,nt,nt
COc1ccc(-c2coc3c(C(=O)NCc4ccc(OC)c(OC)c4)cccc23)c(C)c1,-10.9,-20.6,8.2µM*,6.51µM*,nt,nt
Cc1nc2ccc(C(=O)Nc3ccc4c(c3)OCC(=O)N4)cn2c1N(C)C(=O)CCc1ccccc1,-1.8,-9.6,?,18.4µM*,nt,nt
